Screens as filed in PubChem.
Tb PYK inh: inhibitors of Trypanosoma brucei pyruvate kinase | TbPYK enzyme, Kinase-Glo Plus ATP luminescence, 45 min | Q57TT1 | AID 624173 | hit rate 0.12% among 410,000 | Potency, µM (doses to about 76.8 µM), for inactives: at the top dose activity, negative = inhibition, hits mostly inhibitors; further: potency means the concentration at half of the fitted maximal effect; on the % scale 0 is the no-effect control and ±100 the full control effect; nearly all actives have a fitted effect of over 50% in size
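Luminescence from Kinase-Glo Plus, added after a 45-minute room-temperature reaction, served as the end-point read-out. The enzyme and substrate were preincubated with compound before ADP (130 uM final) initiated turnover. Concentration-effect curves came from normalized qHTS data.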
LmPK inhibitor: LmPK (Leishmania mexicana) enzyme inhibition | Q27686 | purified LmPK, Kinase-Glo ATP luminescence, 1 h | Potency, µM (titrated, usually from 57.5 µM), for the others: top-dose activity change, negative = inhibition, most hits filed as inhibitors | hit rate 0.37% among 290,000; further: potency means the concentration at half of the fitted maximal effect; on the % scale 0 is the no-effect control and ±100 the full control effect
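0.1 nM LmPK, 0.5 mM PEP, 0.1 mM ADP; 50 mM imidazole pH 7.2, 7 mM MgCl2, 50 mM KCl; 1 h RT. Kinase-Glo luminescence readout, normalized to no-enzyme (full inhibition) and uninhibited wells.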
Sm TGR inh: inhibitors of Schistosoma mansoni thioredoxin glutathione reductase; Q962Y6; purified TGR, DTNB reduction, TNB absorbance 405 nm; Potency, µM (titrated, usually from 114 µM), for the others: at the top dose activity change, negative = inhibition, hits mostly inhibitors; hit rate 3% among 360,000; further: potency means the concentration at half of the fitted maximal effect; on the % scale 0 is the no-effect control and ±100 the full control effect; nearly all actives have a fitted effect of over 60% in size
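Kinetic colorimetric format: TGR-catalysed, NADPH-driven DTNB reduction monitored via TNB absorbance. Enzyme dispensed at 20 nM; compound exposure 15 min at room temperature before reaction start.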
Shiga inhibitor: inhibitors of Shiga toxin in Vero cells; Vero cells, Shiga toxin protein synthesis inhibition reporter; inhibition, % at 38.7 µM; hit rate 9.2% among 290,000; AID 2315; in the data active means inhibition mostly above about 28%, no sharp cut-off; inactive means mostly below about 43%; further: 0% is about no effect
FBPA Giardia inh: Giardia lamblia aldolase inhibition. A8B2U2. purified Giardia FBPA. Potency, µM (highest dose often 59.6 µM), without a hit: top-dose activity, negative = inhibition, hits mostly inhibitors. hit rate 0.71% among 290,000. AID 2451; further: potency means the concentration at half of the fitted maximal effect; on the % scale 0 is the no-effect control and ±100 the full control effect; nearly all actives have a fitted effect of over 55% in size
Target sequence (A8B2U2 whole entry, looked up): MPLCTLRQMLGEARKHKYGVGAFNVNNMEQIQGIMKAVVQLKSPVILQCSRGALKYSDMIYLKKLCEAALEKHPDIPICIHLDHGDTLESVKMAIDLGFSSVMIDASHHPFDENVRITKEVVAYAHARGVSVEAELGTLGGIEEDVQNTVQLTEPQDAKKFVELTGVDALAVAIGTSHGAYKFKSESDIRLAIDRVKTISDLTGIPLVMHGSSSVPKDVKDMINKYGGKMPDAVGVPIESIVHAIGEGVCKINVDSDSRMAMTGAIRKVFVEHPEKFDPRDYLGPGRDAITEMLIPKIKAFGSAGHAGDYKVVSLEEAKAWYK
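Giardia FBPA (40 nM reagent) was preincubated 10 min at RT with compound (up to 57.5 uM final), then substrate plus GAPDH/TPI/NAD/arsenate coupling system with diaphorase/resazurin was added; resorufin fluorescence (525/598 nm) was read after 20 min.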
CHX counter: counter-screen hit for Shiga toxin inhibitors, cycloheximide | cell reporter, cycloheximide protein synthesis inhibition counterscreen | max response, % | hit rate 12% among 300,000; in the data active means max response mostly above about 13%, no sharp cut-off; inactive means mostly below about 14%; further: read at 38.3 µM for the half of the compounds with a filed dose; 0% is about no effect
The depositor's hits bear a star; ? = inconclusive; nt = no result given; [ ] = dose if it differs, or a comment. This is one part of a sample in which hits are shown more often than they occur. Unless noted, the call rests on the fitted dose curve; in most records, active means well fitted curve in the direction sought with a large enough effect; inconclusive means small, poorly fitted or top-dose-only effect, or another doubt; inactive means no such curve, though single readings can be large; an effect the other way counts as inactive or inconclusive.

SMILES	Tb PYK inh	LmPK inhibitor	Sm TGR inh	Shiga inhibitor	FBPA Giardia inh	CHX counter
CC(=O)c1ccc(NC(=O)COCc2cc(-c3ccc(F)cc3)on2)cc1	4%	nt	2%	nt	nt	nt
COc1ccncc1-c1csc(C(O)c2ccccc2)n1 (centres undefined)	2%	nt	nt	nt	nt	nt
S=C(Nc1ccccc1)Nc1ccc(Cl)cn1	-5%	3%	10%	57	2%	25*
CC1CCCC(C)N1C(=O)COC(=O)c1ccc2c(c1)OCO2 (centres undefined)	3%	0%	0%	43	3%	17*
CC(=O)N(/N=C/c1cccc(C)c1)c1nc(-c2ccc(Br)cc2)cs1	2%	5%	15%	12	6%	-3
CCOC(=O)c1cc2ccccc2n1C1CCN(CCc2ccccc2)CC1	2%	nt	nt	nt	nt	nt
O=C(Nc1cnn(Cc2ccc(F)cc2)c1)c1noc2c1CCCC2	-5%	6%	-2%	152*	?	45*
Cc1cccc(C(=O)NNC(=O)C(=O)NC(C)(C)C)c1	5%	-4%	8%	21	-5%	6
C[C@H](O)[C@@H]1CN2CCc3c([nH]c4ccc(-c5ccc6c(c5)OCO6)cc34)[C@@H]2C[C@@H]1N(C)C(=O)NC1CCCCC1	-6%	nt	nt	nt	nt	nt
O=C(NN=Cc1cccc2ccccc12)C(=O)NN=Cc1cccc2ccccc12	4%	nt	nt	nt	nt	nt
CC(C)(C)c1ccc(C(=O)O/N=C(\N)c2ccccc2)cc1	-3%	-6%	-8%	74*	-1%	60*
COc1ccc(NC(=O)c2ccc3nc(C)sc3c2)cc1	4%	0%	-16%	129*	-15%	64*
O=S(=O)(c1cnc(Cl)c(Cl)c1)N1CCCc2ccccc21	0%	0%	?	-7	-14%	-3
COc1cccc(/C=C2\SC(N3CCCC(C)C3)=NC2=O)c1OC (centres undefined)	-9%	0%	-7%	56*	-3%	17*
COc1ccc(CNC(=O)Cn2nc3c(cc2=O)CCCC3)cc1	0%	nt	-3%	nt	nt	nt
COc1cccc(NC(=O)Nc2cc(C)ccc2F)c1	3%	-9%	-4%	95*	-10%	27*
COc1cccc(-n2cc(-c3ccc(F)cc3)[nH]c2=S)c1	?	-11%	-18%	86*	18%	37*
CCSc1oc(-c2cccs2)nc1S(=O)(=O)c1ccccc1	-15%	6%	-31%	3	-19%	8
COc1ccc([C@@H]2C(C#N)=C(N)S[C@@H](c3ccccc3)[C@@H]2[N+](=O)[O-])cc1	-2%	5%	-20%	-6	0%	5
O=S(=O)(NC1=NCCCCC1)c1ccc2ccccc2c1	5%	1%	-12%	21	9%	23*
CC(C)(C)N1C(=O)c2ccc(C(=O)Nc3ccc(-c4nc5ccccc5[nH]4)cc3)cc2C1=O	-2%	9%	8%	47*	0%	29*
O=C(O)c1ccc(S(=O)(=O)N2CCCc3ccccc32)cc1	1%	2%	-9%	-2	11%	-1
Cc1cccc(N2CCN(C(=O)CNC(=O)C3CCCCC3)CC2)c1C	5%	nt	-25%	nt	nt	nt
Cc1cccc(N2CCN(CCNC(=O)C3COc4ccccc4C3)CC2)c1C (centres undefined)	-5%	nt	3%	nt	nt	nt
C/C(=N\N1CCN(c2ccccc2)CC1)c1cccs1	5%	4%	0%	39	-1%	8
SMILES	Tb PYK inh	LmPK inhibitor	Sm TGR inh	Shiga inhibitor	FBPA Giardia inh	CHX counter
C/C(=N\Nc1ccc(S(N)(=O)=O)cc1[N+](=O)[O-])c1ccccc1O	-3%	-9%	-1%	-7	0%	-2
CC(=O)C(=Cc1ccc(O)cc1)C(C)=O	2%	0%	45µM*	-9	-6%	3
CCOC(=O)c1ccc(Nc2ncnc3nc[nH]c23)cc1	-8%	-15%	2%	44*	2%	22*
COc1ccc(/C=C2\C(=O)NC(=S)N2C(=O)c2ccc(C)cc2)cc1	-23%	-2%	1%	59*	2%	35*
Cc1ccc(CN(C(=O)c2ccccc2)c2ccccn2)o1	1%	nt	-13%	nt	nt	nt
Clc1ccc(/C=N/NC2=Nc3cccc4cccc2c34)cc1	2%	1%	0%	85*	-4%	24*
CCc1nnc(NC(=O)c2cnccn2)s1	-7%	-2%	4%	23	?	17
CCN(CC)S(=O)(=O)c1cc(NC(=S)NC(=O)C2CCCC2)ccc1C	3%	nt	nt	nt	nt	nt
Cc1nc(C(=O)NC2CC2)sc1C1(C)CC(c2ccccc2)=NO1 (centres undefined)	4%	-18%	-3%	20	2%	18*
COc1ccc(CNc2nc(NCc3ccc(OC)cc3)c3ncn(C4CCCCC4)c3n2)cc1	nt	nt	nt	37*	-5%	49*
CSc1nsc(N/N=C/c2ccccc2)c1C#N	-15%	0%	-1%	51*	0%	30*
CN(c1ccc(C(=O)N2CCN(Cc3ccccc3)CC2)cc1)S(=O)(=O)c1ccc(Cl)cc1	-3%	-6%	-4%	7	-8%	-1
COc1ccc(OCC(=O)Nc2nc3cc4c(cc3s2)OCCO4)cc1	-5%	nt	nt	nt	nt	nt
COC(=O)c1ccccc1NC(=O)c1c(O)c2c([nH]c1=O)CCCC2	2%	-2%	36%	-7	-1%	-3
Cc1cccc(Nc2nc(-c3ccc(F)c(C)c3)cs2)n1	-7%	1%	-11%	113*	16%	49*
Cn1c(N)c(C(=O)COC(=O)C2CCCCC2)c(=O)n(C)c1=O	-4%	1%	3%	-8	3%	4
O=C(Nc1ccncc1)C1COc2ccccc2O1 (centres undefined)	-2%	3%	-2%	49	2%	11*
CC(=CC(=O)c1ccccc1)c1ccccc1	3%	nt	nt	nt	nt	nt
O=C(CCNc1cccc(Cl)c1)c1ccco1	0%	-2%	11µM*	27	-4%	-3
COc1ccc(C(=O)CSc2nnc3ccccn23)cc1OC	0%	0%	-4%	45	9%	22*
CC(C)(C)c1nnc(NC(=S)Nc2ccccc2)s1	-5%	-3%	nt	115*	-6%	37*
Cc1cccc(Nc2ncnc3nc[nH]c23)c1	1%	-12%	3%	65*	-7%	39*
CCOC(=O)c1sc(N2C(=O)c3oc4ccc(F)cc4c(=O)c3C2c2cccc(OC)c2)nc1C (centres undefined)	4%	nt	0%	nt	nt	nt
O=C(COc1ccccc1)N(Cc1cc2ccccc2[nH]c1=O)CC1CCCO1 (centres undefined)	-15%	4%	-11%	41	-1%	25*
Cc1ccc(S(=O)(=O)NCC(=O)OCC(=O)NCCc2ccccc2)cc1	0%	nt	-1%	nt	nt	nt
CCn1ncc(Br)c1C(=O)Nc1ccc(OC(F)(F)F)cc1	-2%	1%	-9%	14	-3%	10
